Here are results for nine molecules from article PMC5540273 (PLoS ONE, 2017).

Among the test systems are STK36; STK39; SYK; SgK110; TAOK1; TAOK2; TAOK3; TBK1; TEC; TESK1; TGFBR1; TGFBR2; TIE1; TLK1; TLK2; TNIK; TNK1; TNK2.
Holding throughout (details): concentration: 1 μM, replicates: in singlicate; n = 1
The subject of another experiment is T1, TAK1.
T1 construct: gene MAP3K7

A further experiment has as its system T2, TIE2.
T2 construct: gene TEK
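Further: KINOMEscan kinase panel screen.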

As to `Cn1cc(-c2ccc3c(c2)CCN3C(=O)Cc2cccc(F)c2)c2c(N)ncnc21` [GSK2603358], the “%Inh” value in the experiment on STK36 is on record as 0%; with STK39, 12%; in the experiment with SYK, 18%; in the experiment on SgK110 it was 0%; in the experiment on TAK1 it was 30%; in the experiment on TAOK1, 0%. The “%Inh” value with TAOK2 is given as 0%; in the experiment on TAOK3 it was 0%; in the experiment with TBK1, 19%; with TEC, 8%; with TESK1 it was 39%; in the experiment with TGFBR1, 0%. For the same molecule, the “%Inh” value in the experiment with TGFBR2 was found to be 0%; with TIE1, 89%; with TIE2 it was 48%; in the experiment on TLK1, 0%; in the experiment with TLK2, 0%; in the experiment with TNIK, 0%. Moreover, the “%Inh” value in the experiment on TNK1 is on record as 0%; in the experiment with TNK2, 3%.

Take `Cc1cccc(NC(=O)Nc2ccc(Oc3ncnc4ccn(C)c34)cc2)c1`: the “%Inh” value in the experiment on STK36, with STK39, with SYK, in the experiment on SgK110, in the experiment on TAK1 and with TAOK1 was 0% each time. The “%Inh” value in the experiment on TAOK2 was determined as 20%; in the experiment on TAOK3 it was 0%; in the experiment with TBK1, 6%; in the experiment with TEC it was 0%; with TESK1 it was 0%; in the experiment with TGFBR1, 0%. The “%Inh” value in the experiment on TGFBR2 is on record as 0%; in the experiment on TIE1 it was 59%; in the experiment with TIE2, 2%; in the experiment with TLK1 it was 0%; in the experiment with TLK2, 0%; in the experiment on TNIK, 8%. For the same molecule, the “%Inh” value in the experiment with TNK1 was found to be 0%; with TNK2 it was 5%.

Take `Cl.c1ccc(-c2ccc3c(Nc4ccc5[nH]ncc5c4)ccnc3c2)nc1` [GW440137]: the “%Inh” value in the experiment on STK36 was found to be 0%; in the experiment with STK39 it was 6%; in the experiment with SYK, 27%; with SgK110, 6%; in the experiment with TAK1 it was 0%; with TAOK1, 0%. In addition, the “%Inh” value in the experiment on TAOK2 stood at 0%; with TAOK3, 0%; in the experiment on TBK1, 21%; with TEC, 0%; in the experiment with TESK1 it was 63%; with TGFBR1, 31%. Moreover, the “%Inh” value in the experiment with TGFBR2 is reported as 50%; in the experiment on TIE1, 1%; in the experiment on TIE2 it was 0%; with TLK1 it was 15%; with TLK2 it was 5%; in the experiment on TNIK it was 18%. Also, the figures for the “%Inh” value with TNK1 and with TNK2 were 2% and 8%, respectively.

Consider `Cc1ccc(S(=O)(=O)Nc2ccc(Nc3nccc(Nc4cccc5[nH]ncc45)n3)cc2)cc1` [GSK581271], for which the “%Inh” value in the experiment with STK36 turned out to be 0%; with STK39, 1%; with SYK, 31%; with SgK110 it was 0%; with TAK1, 0%; in the experiment on TAOK1 it was 0%. Moreover, the “%Inh” value in the experiment on TAOK2 was determined as 0%; in the experiment with TAOK3 it was 0%; with TBK1, 9%; with TEC, 9%; in the experiment on TESK1, 13%; in the experiment on TGFBR1, 20%. The “%Inh” value amounted to 91.2% in the experiment on TGFBR2; 9% in the experiment on TIE1; 0% in the experiment with TIE2; 0% in the experiment on TLK1; 0% in the experiment on TLK2; 0% in the experiment on TNIK. For the same molecule, the figures for the “%Inh” value in the experiment on TNK1 and in the experiment with TNK2 were 0% and 27%, respectively.

Consider `CCc1ccc(-c2ccc3c(c2)-c2c(cnn2C)S(=O)(=O)N3C)cc1`, for which the “%Inh” value stood at 0% with STK36; 0% with STK39; 0% with SYK; 0% in the experiment on SgK110; 4% with TAK1; 0% in the experiment on TAOK1. Besides, the “%Inh” value with TAOK2 is recorded as 0%; in the experiment with TAOK3, 0%; in the experiment with TBK1, 8%; in the experiment with TEC it was 0%; with TESK1, 3%; in the experiment with TGFBR1 it was 0%. In addition, the “%Inh” value was 2% in the experiment with TGFBR2; 33% with TIE1; 0% with TIE2; 0% with TLK1; 0% with TLK2; 8% in the experiment with TNIK. The “%Inh” value with TNK1 and in the experiment on TNK2 was 0% in each case.

For the molecule `Cl.Cl.NCC(NC(=O)c1cc(-c2ccccc2)c(-c2ccnc3[nH]ccc23)s1)c1ccccc1` (stereo not drawn) [GSK1321561], the “%Inh” value in the experiment with STK36 is on record as 29%; in the experiment with STK39 it was 8%; in the experiment with SYK, 5%; in the experiment on SgK110, 0%; in the experiment with TAK1, 35%; with TAOK1, 4%. The “%Inh” value in the experiment on TAOK2 turned out to be 0%; with TAOK3, 0%; in the experiment with TBK1, 24%; in the experiment on TEC it was 11%; with TESK1 it was 16%; in the experiment with TGFBR1, 0%. Besides, the “%Inh” value in the experiment on TGFBR2 is 0%; in the experiment with TIE1, 13%; with TIE2, 0%; in the experiment with TLK1, 54%; in the experiment with TLK2, 0%; in the experiment on TNIK, 86%. The “%Inh” value in the experiment with TNK1 came out at 0%; in the experiment on TNK2 it was 7%.

With `COc1cc(Nc2nccc(-c3c(-c4cccc(NC(=O)c5c(F)cccc5F)c4)nn4ccccc34)n2)cc(OC)c1OC` [GSK323521], the “%Inh” value was determined as 19% in the experiment on STK36; 8% in the experiment on STK39; 28% in the experiment on SYK; 0% with SgK110; 28% in the experiment with TAK1; 0% in the experiment with TAOK1. Besides, the “%Inh” value in the experiment with TAOK2 stood at 0%; in the experiment on TAOK3, 0%; in the experiment with TBK1 it was 3%; in the experiment on TEC, 21%; in the experiment on TESK1, 36%; in the experiment on TGFBR1, 0%. Also, the “%Inh” value in the experiment with TGFBR2 is given as 17%; in the experiment with TIE1 it was 67%; in the experiment with TIE2, 46%; in the experiment on TLK1, 6%; in the experiment on TLK2 it was 0%; in the experiment with TNIK, 0%. Moreover, the “%Inh” value in the experiment with TNK1 is 0%; in the experiment on TNK2 it was 1%.

Turning to `COC(=O)Nc1nc2ccc(Oc3ccc(NC(=O)Nc4cc(C(F)(F)F)ccc4F)cc3)cc2n1C.Cl` [GW692089], the “%Inh” value was found to be 22% in the experiment with STK36; 0% in the experiment with STK39; 52% in the experiment with SYK; 0% in the experiment with SgK110; 38% in the experiment with TAK1; 0% in the experiment on TAOK1. For the same molecule, the “%Inh” value with TAOK2 is given as 0%; in the experiment with TAOK3, 0%; with TBK1 it was 0%; in the experiment with TEC, 0%; in the experiment on TESK1, 0%; in the experiment on TGFBR1, 7%. The “%Inh” value in the experiment on TGFBR2 came out at 0%; in the experiment with TIE1, 97%; in the experiment on TIE2 it was 97.3%; with TLK1, 0%; with TLK2 it was 33%; in the experiment on TNIK, 10%. Besides, the “%Inh” value in the experiment on TNK1 and with TNK2 was 0% throughout.

`O=C(Nc1cccc(-c2nn3ccccc3c2-c2ccnc(Nc3cccc(C(F)(F)F)c3)n2)c1)c1c(F)cccc1F` [GSK292658]: the “%Inh” value stood at 97.8% in the experiment on STK36; 0% in the experiment on STK39; 37% with SYK; 68% in the experiment on SgK110; 0% with TAK1; 27% with TAOK1. The “%Inh” value in the experiment on TAOK2 was found to be 3%; with TAOK3 it was 30%; in the experiment with TBK1 it was 8%; with TEC, 83%; in the experiment with TESK1, 0%; with TGFBR1, 6%. The “%Inh” value with TGFBR2 is reported as 0%; in the experiment with TIE1, 31%; in the experiment on TIE2, 0%; in the experiment with TLK1 it was 0%; in the experiment with TLK2, 0%; with TNIK, 0%. The results for the “%Inh” value in the experiment on TNK1 and with TNK2 were 75% and 22%, respectively.
